Compounds with a hit are over-represented: about 2.8% of the library has one in this group of screens.
PAFAH2 FP inh: PAFAH2 enzyme inhibitors, primary screen, biochemical, fluorescence polarization, human; Platelet-activating factor acetylhydrolase 2, cytoplasmic (Homo sapiens), Q99487; recombinant PAFAH2, FP-rhodamine activity probe; inhibition, % at 3.39 µM; hit rate 0.99% among 340,000;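 active = inhibition above the mean over all tested compounds plus 3 SD, cut at about 30% in these data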;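 also: inhibitors block probe labeling of enzyme so polarization drops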
DAGLB inh: DAGLB lipase inhibitors, primary screen, biochemical, fluorescence, HTS; HEK293T DAGLB membrane lysate, EnzChek fluorogenic substrate; inhibition, % at 5.17 µM; hit rate 0.059% among 340,000; in the data active = inhibition above about 34%
PAFAH1B3 FP inh: PAFAH1B3 enzyme inhibitors, primary screen, biochemical, fluorescence polarization, human; Platelet-activating factor acetylhydrolase IB subunit alpha1 (Homo sapiens), Q15102; recombinant PAFAH1B3, FP-rhodamine probe; inhibition, % at 3.39 µM; hit rate 0.28% among 340,000; AID 492972, 2010;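 active = inhibition above the screen-wide average of all tested compounds plus 3 SD, cut at about 25% in these data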
pPAFAH inh: pPAFAH enzyme inhibitors, primary screen, biochemical, fluorescence polarization, human | Platelet-activating factor acetylhydrolase (Homo sapiens), Q13093 | recombinant pPAFAH, FP-rhodamine probe fluorescence polarization | inhibition, % at 3.39 µM | hit rate 1.5% among 330,000 | AID 463082, 2010;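 active = inhibition above the mean inhibition across the screen plus 3 SD, cut at about 25% in these data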;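 also: inhibitors block binding of the rhodamine activity-based probe so polarization drops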
Target sequence (Q13093 whole entry, looked up): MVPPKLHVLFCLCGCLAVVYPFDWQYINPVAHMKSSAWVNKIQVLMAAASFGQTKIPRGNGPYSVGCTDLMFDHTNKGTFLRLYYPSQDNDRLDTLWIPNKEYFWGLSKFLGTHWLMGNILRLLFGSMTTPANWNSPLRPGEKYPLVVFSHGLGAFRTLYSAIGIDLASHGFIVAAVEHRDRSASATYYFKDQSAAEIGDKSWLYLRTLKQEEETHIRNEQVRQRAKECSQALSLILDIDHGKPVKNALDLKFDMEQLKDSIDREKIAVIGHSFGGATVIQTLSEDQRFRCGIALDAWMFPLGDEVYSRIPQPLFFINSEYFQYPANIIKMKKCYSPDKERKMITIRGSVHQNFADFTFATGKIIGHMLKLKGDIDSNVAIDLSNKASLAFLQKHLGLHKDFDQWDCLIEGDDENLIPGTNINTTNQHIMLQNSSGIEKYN
PAFAH1B2 inh: PAFAH1B2 enzyme inhibitors, primary screen, biochemical, fluorescence polarization, human | recombinant PAFAH1B2, FP-rhodamine activity probe | inhibition, % at 3.39 µM | hit rate 1.2% among 340,000 | AID 492953, 2010;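 active = inhibition above the mean of all tested compounds plus 3 SD, cut at about 24% in these data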
Target sequence (P68402 whole entry, looked up): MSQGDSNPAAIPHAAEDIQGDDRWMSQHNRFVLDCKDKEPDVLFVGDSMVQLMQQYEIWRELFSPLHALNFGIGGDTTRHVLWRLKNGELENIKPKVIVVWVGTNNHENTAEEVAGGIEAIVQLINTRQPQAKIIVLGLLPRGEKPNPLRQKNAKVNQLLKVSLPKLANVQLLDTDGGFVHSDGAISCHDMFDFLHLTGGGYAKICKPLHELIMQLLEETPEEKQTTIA
HTRA1 inhibitor: HTRA1 serine protease inhibitors, primary screen, biochemical, fluorescence polarization, HTS; AID 504803, 2011; hit rate 0.5% among 340,000; recombinant HTRA1, FP-rhodamine activity-based probe; inhibition, % at 5.96 µM; Q92743; in the data active = inhibition above about 36%
Large screens that a line does not name were inactive.

COc1ccc(NC(=O)COC(=O)CC2CCCC2)cc1Cl	PAFAH2 FP inh 42.7, pPAFAH inh 26.9
COc1cc(OC)cc(C(=O)Nc2ccn(C)n2)c1	none
COc1ccc(-n2c(Cc3cccn3C)nnc2SCC(=O)Nc2cccc(OC)c2)cc1	none
CCN1C(=O)/C(=C\c2ccc(-c3ccc([N+](=O)[O-])cc3OC)o2)SC1=Nc1cccc(C(=O)O)c1	PAFAH1B2 inh 24 (no result: pPAFAH inh)
Oc1c(Br)cc(/C=N/n2c(-c3ccccc3)n[nH]c2=S)c(Br)c1O	pPAFAH inh 88 (no result: PAFAH2 FP inh, DAGLB inh, PAFAH1B3 FP inh, PAFAH1B2 inh, HTRA1 inhibitor)
COc1ccc(NC(=O)NC2CCCCCCC2)cc1	none
O=C(CCCN1C(=O)/C(=C/c2ccccc2)SC1=S)Nc1ccccc1O	none
O=C(O)COc1ccc(Br)cc1C(c1c(C(=O)O)[nH]c2ccccc12)c1c(C(=O)O)[nH]c2ccccc12	PAFAH1B2 inh 53
O=C(Cc1ccc(S(=O)(=O)N2CCOCC2)s1)Nc1cc(Cl)ccc1Cl	PAFAH2 FP inh 41, pPAFAH inh 28
Cc1sc(NC(=O)c2sc3nc4c(C)cccc4cc3c2N)c(C#N)c1C	pPAFAH inh 27.2
O=C(CCCN1C(=O)/C(=C\c2ccco2)SC1=S)Nc1ccc2ccccc2c1	pPAFAH inh 28
Nc1cc(=O)[nH]c(SCC(=O)Nc2cc(S(=O)(=O)N3CCCCC3)ccc2Cl)n1	none
O=C(OC(C(=O)NC1CCCCC1)c1ccc(C(F)(F)F)cc1)c1ccco1 (stereo not drawn)	none
CC(C)(C)C(=O)NC1(C(F)(F)F)NC(=O)N(c2ccc(F)cc2)C1=O (stereo not drawn)	none
Cc1csc(CNc2ncnc3ccc(-c4ccccc4Cl)cc23)c1	pPAFAH inh 28.7
CCCCn1c(N)c(C(=S)NC(=O)CC(C)(C)C)c(=O)n(C)c1=O	PAFAH1B2 inh 27
Cc1ccc(S(=O)(=O)N2CCN(C(C)C(=O)NCC(C)c3ccccc3)CC2)cc1 (stereo not drawn)	PAFAH1B2 inh 29
COc1ccc(CNC(=O)C(=O)NCC2OCCCN2S(=O)(=O)c2cccs2)cc1 (stereo not drawn)	PAFAH1B2 inh 27.4
Cc1cc(C)cc(N(CC(=O)NCCSCc2ccccc2)S(C)(=O)=O)c1	pPAFAH inh 31
C[C@H](NC(=O)c1nc[nH]c1C(=O)NCC(=O)OCc1ccccc1)C(=O)OCc1ccccc1	none
CC(OCC(O)CN(C)Cc1nc2ccccc2c(=O)[nH]1)c1ccc(Cl)cc1 (stereo not drawn)	PAFAH1B2 inh 28
COc1ccc(NS(=O)(=O)c2cccc(C(=O)NNC(=O)CNC(=O)c3cccc(C)c3)c2)cc1	pPAFAH inh 34.2
Nc1ccc(N=Nc2ccccc2O)c(N)c1	none (no result: PAFAH2 FP inh, DAGLB inh, PAFAH1B3 FP inh, PAFAH1B2 inh, HTRA1 inhibitor)
CNC(=S)NNC(=O)c1sc(-c2cc(C)on2)nc1C	none (no result: PAFAH2 FP inh, DAGLB inh, PAFAH1B3 FP inh, PAFAH1B2 inh, HTRA1 inhibitor)
Cc1ccc(SCC(=O)OC(C)C(=O)NCc2ccccc2)cc1C (stereo not drawn)	pPAFAH inh 34.3
c1ccc(CCOn2ccnc2)cc1	none
CCCCn1c(NC(=O)c2ccccc2Cl)c(C#N)c2nc3ccccc3nc21	PAFAH2 FP inh 37, PAFAH1B3 FP inh 60, pPAFAH inh 27, PAFAH1B2 inh 36
Cc1c(NC(=O)C(C)OC(=O)c2ccc([N+](=O)[O-])s2)c(=O)n(-c2ccccc2)n1C (stereo not drawn)	PAFAH1B3 FP inh 33.0, pPAFAH inh 29.8
Cc1ccc(NCC(=O)N/N=C/c2cc(O)ccc2[N+](=O)[O-])cc1	pPAFAH inh 30 (no result: PAFAH2 FP inh, DAGLB inh, PAFAH1B3 FP inh, PAFAH1B2 inh, HTRA1 inhibitor)
O=[N+]([O-])c1ccc(Cl)c(NC(=S)N2CCCC2)c1	none
CCCCn1c(NC(=O)CC)c(C#N)c2nc3ccccc3nc21	none
Cc1ccc(S(=O)(=O)N2CCN(C(=O)COC(=O)c3cccnc3Cl)CC2)c(C)c1	none
O=C(CSc1nc2nn(-c3ccccc3)c(=O)c-2c2n1CCCCC2)Nc1cccc(F)c1	none
O=C(COC(=O)CCc1nc2ccccc2s1)Nc1ncc(Cl)cc1Cl	none
Cc1ccc(NC(=O)c2c(F)cccc2Cl)cc1S(=O)(=O)N1CCOCC1	none
COc1cc(/C=N/NC(=O)NC23CC4CC(CC(C4)C2)C3)ccc1O	none
Cc1cccc(C(=O)OCC(=O)NN2C(=O)NC3(CCCCC3)C2=O)c1	none
O=C(Nc1cccnc1)c1ccc(C(=O)Nc2cccnc2)cc1	none
O=C(CCNS(=O)(=O)c1ccccc1)OCC(=O)c1ccc(Cl)cc1	pPAFAH inh 26
CCC(O)C1CCN(Cc2cn(Cc3ccccc3)nc2-c2cc3ccccc3o2)CC1 (stereo not drawn)	pPAFAH inh 27.8
CCOCC(=O)Nc1ccc(C)c(Cl)c1	none
COc1ccc(C(=O)N2CCOC2CNC(=O)C(=O)NCCc2ccc(OC)c(OC)c2)cc1 (stereo not drawn)	none
O=C(NCCc1c[nH]c2ccccc12)OCCCCOC(=O)NCCc1c[nH]c2ccccc12	none
Cc1cccc(-n2c(SCc3cc(=O)n4ccsc4n3)nc3ccccc32)c1	pPAFAH inh 26.0
Clc1ccc(-c2nnc3sc(-c4ccc(Br)o4)nn23)cc1	none
O=C1c2cccc3c([N+](=O)[O-])ccc(c23)C(=O)N1c1ccc(Cl)cn1	PAFAH1B3 FP inh 33.8
O=C(O)CN1C(=O)/C(=C\c2cccc(OCc3ccc(Cl)cc3)c2)SC1=S	PAFAH1B2 inh 62
CC(Oc1ccccc1)C(=O)N=C1SC2CS(=O)(=O)CC2N1CCc1ccccc1 (stereo not drawn)	none
Cc1cc(=O)oc2cc(OCC(O)Cn3ccnc3)ccc12 (stereo not drawn)	none
CC(CCc1ccccc1)NC(=O)CNC(=S)N(Cc1cccs1)C1CCCC1 (stereo not drawn)	none (no result: pPAFAH inh)
O=C(COC(=O)C12CC3CC(CC(O)(C3)C1)C2)Nc1ccccc1OC(F)F	none
CC(Oc1ccc2c(-c3ccccc3)cc(=O)oc2c1)C(=O)NC(Cc1c[nH]c2ccc(O)cc12)C(=O)O (stereo not drawn)	PAFAH1B2 inh 71
O=c1[nH]c2c(s1)C(c1cccnc1)C1C3CCC(C3)C1S2 (stereo not drawn)	none
CCOc1ccc(C(=O)NCC(c2ccco2)N2CCOCC2)cc1 (stereo not drawn)	none
CCOC(=O)Cn1c(=O)oc2cc(S(=O)(=O)Nc3c(C)cc(C)cc3C)ccc21	pPAFAH inh 25.0
O=C(NCCCO)C(=O)NCCc1ccc(Cl)cc1	PAFAH1B2 inh 27.9
COc1ccc2c3c(cccc13)C(=O)N(O)C2=O	none
O=C(COC(=O)C(O)c1ccccc1)NC12CC3CC(CC(C3)C1)C2 (stereo not drawn)	none
Cc1[nH][nH]c(=O)c1C	none
CC(C)(C)c1ccc(C2=CC(c3ccccc3)n3ncnc3N2)cc1 (stereo not drawn)	pPAFAH inh 26, PAFAH1B2 inh 58
Cc1cc(NCCN2CCOCC2)n2nc(C)c(-c3ccccc3)c2n1	none
COc1ccc2c(c1)O[C@@H](c1cccc(C(F)(F)F)c1)[C@H](O)C2=O	PAFAH2 FP inh 71.5

Bioassay records from PubChem.
